# RMI FANCM FP = blocks RMI1/RMI2 complex binding to FANCM MM2 peptide; Fluorescence polarization, RMI core complex with F-MM2 peptide; active compounds read low; FP signal (polarization) at 33 µM; hit rate 0.58% among 70,000; in the data active = FP signal below about 40
# * marks the source's active call; other numbers are inactive results; ! = not active in a repeat. This excerpt belongs to a sample that is enriched for hits.
SMILES,RMI FANCM FP
C=CCN1C(=O)/C(=C\c2cc(C)n(-c3ccc(F)cc3)c2C)C(C(=O)OC)=C1C,31*
CCOc1ccc(N2CC(NC(=O)NCC3CCCO3)CC2=O)cc1 (stereo not drawn),56
O=C(Cc1ccccc1)NCCOc1ccc2nnc(-c3ccccc3)n2n1,69
O=C1C([N+](=O)[O-])=C(O)c2cccc3cccc1c23,-1*
Nc1ncnc2c1CCC2,82
O=C(NCc1cccnc1)c1c[nH]c2c(C(F)(F)F)cccc2c1=O,63
CCOc1ccccc1N1C(=O)/C(=C/C=C/c2ccco2)SC1=S,14*
COc1ccc(S(=O)(=O)N=C2C=C(Nc3cccc(C)c3)C(=O)c3ccccc32)cc1,13*
OC(c1ccccc1)c1nc2ccccc2[nH]1 (stereo not drawn),60
COc1ccc(S(=O)(=O)Nc2cccc(-c3ncon3)c2)cc1OC,47
Cc1onc(-c2ccccc2)c1C(=O)ON=C(Cc1ccccc1)Cc1ccccc1,57
CCN1CCCc2cc(CCNC(=O)c3ccccc3C(F)(F)F)ccc21,0*
O=c1ccc(-c2ccco2)nn1CCCNS(=O)(=O)c1ccc2c(c1)CCCC2,66
O=c1ccc2cc(O)c(O)cc2o1,41
CC(C)c1ccc(NC(=O)c2ccccc2N)cc1,56
COc1ccc(-c2noc(Cn3ccn4nc(-c5cccs5)cc4c3=O)n2)c(OC)c1,86
N=c1c2cnn(-c3ccccc3)c2ncn1/N=C\c1ccc([N+](=O)[O-])cc1,39*
COc1cccc2sc(Nc3nc4c(F)cc(F)cc4s3)nc12,28*
CCSc1cccc(C(=O)Nc2ccc(OC)cc2[N+](=O)[O-])c1,66
CS(=O)(=O)N1CCCCC1C(=O)Nc1nc(-c2nc3ccccc3s2)cs1 (stereo not drawn),68
C=C(C)[C@@H]1CC[C@]2(CO)CC[C@]3(C)[C@H](CCC4[C@@]5(C)CC[C@H](O)C(C)(C)C5CC[C@]43C)C12 (stereo partly drawn),51
Nc1nc2ncc(C(=O)O)nc2c(=O)[nH]1,53
COc1ccc(Cc2nc3ccccc3[nH]2)cc1,62
CCc1ccccc1NC(=O)C(=O)NCCc1ccc(N(C)C)cc1,71
COc1ccc(SCC(=O)Nc2ccc3c(c2)C(=O)N(C)C3=O)cc1,66
SMILES,RMI FANCM FP
Cc1cc(=O)oc2cc(O)c(O)cc12,10*
CC(=O)OC1C([N+]2(C)CCCCC2)C[C@H]2C3CC[C@H]4C[C@H](OC(C)=O)C([N+]5(C)CCCCC5)CC4(C)[C@H]3CCC12C (stereo partly drawn),-9*
O=C(Nc1nc2c(Br)cccc2s1)c1nc2ccccc2s1,61
C=CCN1CCCC1CNC(=O)c1cc2[nH]nnc2cc1OC (stereo not drawn),61
O=c1nc2n(c3ccccc13)CC/C2=C/c1ccc(F)cc1,70
Cc1cc(C)c(C)c(S(=O)(=O)Nc2ccc(C(=O)N3CCN(Cc4ccccc4)CC3)cc2)c1C,71
C/C(=N\NC(=S)NC1CCCCC1)c1sc(-c2cccs2)nc1C,72
CCOC(=O)c1c(C)[nH]c(C(=O)CSc2ccc(Cl)cc2)c1C,71
CC(=O)ON1C(=O)c2cccc3c([N+](=O)[O-])ccc(c23)C1=O,-6*
CCn1nccc1C(=O)Nc1sc2c(c1-c1nc3ccccc3s1)CCC(C)C2 (stereo not drawn),70
O=C(CSc1nnc2ccccn12)c1ccc(-c2ccccc2)cc1,71
COc1ccc(-c2c3c(nc4sc(C(=O)Nc5ccc(Cl)cc5)c(N)c24)CC(C)(C)CC3=O)cc1,90
O=C(Cn1nc(C2CC2)c2cnn(-c3ccccc3)c2c1=O)Nc1ccccc1F,76
O=C1c2cccc3cc([N+](=O)[O-])cc(c23)C(=O)N1CCCN1CCOCC1,17*
O=C1OC(=O)c2c(Oc3ccccc3)cc3c4c(c(Oc5ccccc5)cc1c24)C(=O)OC3=O,30*
COc1ccc(NC(=O)c2sccc2S(=O)(=O)N(C)c2ccc(F)cc2)cc1Cl,62
O=C(CN1CCN(CCN2C(=O)c3cccc4cccc(c34)C2=O)CC1)c1ccc(F)cc1,63
Cc1ccc(S(=O)(=O)Nc2ccccc2SCCS(=O)(=O)c2ccc(Cl)cc2)cc1,55
CCOc1cccc2cc(-c3csc(NC(=O)c4ccc(C(C)=O)cc4)n3)oc12,53
O=c1nc(SCc2ccc(Br)cc2)c2c(n1Cc1ccccn1)CCC2,53
OC(CNc1cccc(Cl)c1)CN1c2ccccc2Sc2ccccc21 (stereo not drawn),56
NC(=O)c1c(Cl)cncc1Cl,57
Cc1cc(C)c2sc(N(CCN(C)C)C(=O)c3ccc(S(=O)(=O)N4CCCC4)cc3)nc2c1,75
Cc1ccc(S(=O)(=O)N=Cc2cccc([N+](=O)[O-])c2)cc1,61
Cc1ccc(C)c(S(=O)(=O)Nc2cccc(-c3csc4nc(C)cc(=O)n34)c2)c1,62
SMILES,RMI FANCM FP
Cc1ccc(C)c(Cn2cnc3c(-c4cccc(Cl)c4)csc3c2=O)c1,66
O=[N+]([O-])c1ccc(ONS(=O)(=O)c2ccc(F)cc2)c([N+](=O)[O-])c1,54
COc1ccc(C(CC(=O)NCc2ccccc2)Sc2n[nH]c(-c3ccc(F)cc3)n2)cc1 (stereo not drawn),119
Cn1nccc1C(=O)Nc1nc2ccc(S(C)(=O)=O)cc2s1,71
O=C(Nc1nc2ccc(F)cc2s1)c1cc2cc([N+](=O)[O-])ccc2s1,54
Cc1[nH]c(=S)[nH]c(=O)c1C,67
Cc1cc(C)c(S(=O)(=O)N2CCN(c3ccc(Cl)c(Cl)c3)CC2)cc1C,55
N#Cc1c(N)sc(=S)c2c1CCCC2,7*
O=S(=O)(Nc1cccc2cnccc12)c1cccs1,61
CCc1nnc2ccc(OCCNC(=O)COc3ccc(OC)cc3)nn12,69
COc1ccccc1Oc1ccc(S(=O)(=O)Nc2cccc(C)c2)cc1,73
CC(NC(=O)Cc1csc(Nc2ccc(S(C)(=O)=O)cc2)n1)c1ccccc1 (stereo not drawn),70
CN1C(=O)/C(=C\C=C\c2ccccc2)SC1=S,59
CCOC(=O)c1ccc(N=Cc2cc(Cl)cc(Cl)c2O)cc1,24*
Cc1ccc(C)c(-c2nnc(NC(=O)c3ccc(S(=O)(=O)N4CCc5ccccc54)cc3)o2)c1,18*
c1ccc(CN2CCC(Nc3ncnc4sc5c(c34)CCCC5)CC2)cc1,65
CCOc1ccc2c(c1)c(=O)c(C(=O)c1ccc(F)cc1)cn2CC(=O)Nc1ccc(OC)cc1,70
O=C(Nc1ccccc1)OCCOc1cc(C(F)(F)F)ccn1,59
CCOc1ccc(OCC)c(S(=O)(=O)N2CCN(c3nc(C)cc(N4CCCC4)n3)CC2)c1,128
CC(=O)c1ccc(NC(=O)Cn2nc(C3CC3)c3cnn(-c4ccc(F)cc4)c3c2=O)cc1,76
O=C(Cn1cnc2ccccc21)N1CCOCC1,58
CCn1c(SCC(=O)c2ccc(OC)cc2)nc2c([nH]c3ccccc32)c1=O,105
COC(=O)c1ccc(NC(=O)CN2CC(=O)Oc3ccccc32)cc1,59
Cc1nc(-n2nc(-c3ccco3)cc2NC(=O)CSCc2ccccc2)[nH]c(=O)c1C,35*
CC1(C)COc2cc(NC(=O)C3CC3)ccc2NC1=O,68
Cc1cc(C)c2sc(NC(=O)Cc3cccc4ccccc34)nc2c1,60

# Compound activity deposited in PubChem BioAssay by Small Molecule Screening Facility, UW Madison.
